What was measured:
Experiment in all cases: lowest phenotypically active concentration; higher = less potent
Settings in all cases: treatment time: 24 h
[1] = system: HepG2-CANX-COX4
Procedure, shortened: (§1)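 Two criteria together defined phenotypic activity: deviation and reproducibility. Deviation meant ≥3 of 4 wells beyond the 95th percentile of Euclidean distances in solvent control wells, and reproducibility meant a median replicate Pearson correlation above the 95th percentile of non-replicates. Wells had been treated for 24 h at 0.3, 1, 3 or 9 µM in fifteen gene-edited A549, HepG2 and WPMY1 reporter lines before live imaging.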

[2] = system: HepG2-GM130-SQSTM1
Procedure, shortened: as §1

[3] = system: HepG2-TP53BP1-CLTA
Procedure, shortened: as §1

[4] = system: HepG2-TUBA1B-RELA
Procedure, shortened: as §1

[5] = system: WPMY1-ACTB-RAB5A
Procedure, shortened: as §1

[6] = system: WPMY1-CANX-COX4
Procedure, shortened: as §1

[7] = system: WPMY1-TP53BP1-CLTA
Procedure, shortened: as §1

[8] = system: WPMY1-TUBA1B-RELA
Procedure, shortened: as §1

Row | SMILES | lowest phenotypically active concentration [1] [µM] | lowest phenotypically active concentration [2] [µM] | lowest phenotypically active concentration [3] [µM] | lowest phenotypically active concentration [4] [µM] | lowest phenotypically active concentration [5] [µM] | lowest phenotypically active concentration [6] [µM] | lowest phenotypically active concentration [7] [µM] | lowest phenotypically active concentration [8] [µM]
1 | CCCCCCCCCCCCC/C=C/[C@@H](O)[C@H](CO)N(C)C [N,N-Dimethylsphingosine] | 3 | 9 | 3 | 9 | 3 | 3 | 9 | 3
2 | CN1CCN(c2ccc(-c3cccc(CN4CCOCC4)c3)cc2NC(=O)c2c[nH]c(=O)cc2C(F)(F)F)CC1 | – | 9 | 9 | 9 | – | 9 | 9 | 9
3 | COc1ccc(Cl)cc1NC(=O)Nc1cc(C)nc2ccccc12 | 1 | 3 | 3 | 3 | – | – | – | –
4 | CC(=O)O[C@@H]1C[C@H]2C(C)(C)C(=O)C=C[C@]2(C)[C@H]2CC[C@@]3(C)[C@H](c4ccoc4)OC(=O)[C@H]4O[C@]43[C@@]21C [gedunin] | 1 | 9 | 3 | 9 | 3 | 9 | – | –
5 | N#C/C(=C/c1ccc(-c2cc(Cl)ccc2Cl)o1)C(=O)Nc1cccc2ncccc12 | – | – | – | – | – | 9 | – | –
6 | CCOC(=O)c1c(CSc2ccccc2)n(C)c2cc(Br)c(O)c(CN(C)C)c12 [arbidol] | 9 | 9 | 9 | 9 | – | – | – | –
7 | CCCc1cc(C)n(C)c(=O)c1CN(C)C(=O)c1cc(-c2ccc(N3CCN(C(C)C)CC3)nc2)cc2c1cnn2C(C)C | – | 3 | 3 | – | 3 | 3 | 9 | 9
8 | CC(=O)Nc1ccc(NC(=S)NC(=O)c2ccc(C(C)(C)C)cc2)cc1 [Tenovin-1] | 3 | – | 9 | 3 | ≤ 0.3 | 9 | 1 | 1
9 | N#Cc1cccc(-c2c[nH]c3ncnc(N4CCOCC4)c23)c1 | 3 | 3 | 3 | 1 | 9 | 9 | 3 | –
10 | CC(CN(C)C)CN1c2ccccc2CCc2ccccc21 (stereo unspecified) [trimipramine] | – | – | – | 9 | 9 | 9 | – | –
11 | Clc1ccc2c(c1)C(N1CCNCC1)=Nc1ccccc1O2 [amoxapine] | – | 9 | – | 3 | 9 | – | – | 9
12 | CCSc1ccc2c(c1)N(CCCN1CCN(C)CC1)c1ccccc1S2 [thiethylperazine] | – | 9 | – | 9 | 9 | 9 | 9 | 9
13 | NC(=O)C(c1ccccc1)(c1ccccc1)[C@@H]1CCN(CCc2ccc3c(c2)CCO3)C1 [darifenacin] | 9 | 9 | 9 | – | – | – | 9 | –
